Inconclusive results are not listed. Calls of active or inactive are those of the source. Rule for the calls, unless noted: active = hit-call score of the fitted dose curve at least 0.9, where 1 is the maximum; inactive = score below 0.9.

As usually defined, the AC50 is the concentration at which the activity in the assay is half-maximal.

Tested on in the first test: not listed separately
The experiment in a line: ATG_VDRE_CIS: Attagene CIS-FACTORIAL HepG2 Assay for human Vitamin D Receptor Element (VDRE) (AID 2282968). As to conditions: HepG2 VDRE cis-reporter transcription, actives raise or lower the signal. An outline of the steps: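 Transient MRTU transfection of HepG2, 24 h compound exposure. Readout: reporter transcripts via RT-PCR and capillary electrophoresis, fluorescence. Bidirectional fit vs DMSO.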
As to `Cc1cc(C)cc(C)c1`, the compound was called inactive.
On to `CC(C)N(C(=O)CCl)c1ccccc1`, for which the AC50 was 51.7 µM (active).
As for `BrCC(Br)c1ccccc1` (centres undefined), the call was inactive.
Consider `Clc1cccc(Cl)c1Cl`, for which the compound was called inactive.
For `CC(C)[N+](=O)[O-]`, the outcome was inactive.
`Cc1cc(SCc2sc(-c3ccc(C(F)(F)F)c(F)c3)nc2C)ccc1OCC(=O)O`: the AC50 was 9.54 µM (active).
As to `O=C(CBr)c1ccc(O)cc1`, the compound was classed as inactive.
As for `CCOP(=S)(OCC)O/N=C(\C#N)c1ccccc1`, the outcome was inactive.
As to `CCN(CC)C(=O)C(Cl)=C(C)OP(=O)(OC)OC`, the outcome was inactive.
Consider `O=C(O)CC(O)(CC(=O)O)C(=O)O`, for which the compound was classed as inactive.
On to `ClCc1ccccc1Cl`, for which the AC50 was 100 µM (active).
As for `CCCCCCCCBr`, the compound was called inactive.
For the compound `N#Cc1ccccc1Cl`, the result was inactive.
`COc1nn(C(=O)NS(=O)(=O)c2ccccc2OC(F)(F)F)c(=O)n1C`: the compound was called inactive.
As to `N#Cc1ccc(Cl)cc1`, the outcome was inactive.
For the compound `NNCCO`, the compound was classed as inactive.
For `O=[N+]([O-])c1ccc(Cl)c([N+](=O)[O-])c1`, the compound was classed as inactive.
Regarding `C=CC(Cl)CCl` (centres undefined), the compound was classed as inactive.
Same read-out and setting: the same measure for `O=C(O)COc1cc(Cl)c(Cl)cc1Cl`: “inactive”; for `C[C@H]1C(=O)O[C@@H]2CCN3CC=C(COC(=O)[C@](C)(O)[C@]1(C)O)[C@H]23`: “inactive”.
In the case of `CN(C)[C@@H]1C(=O)C(C(N)=O)=C(O)[C@@]2(O)C(=O)C3=C(O)c4c(O)ccc(Cl)c4[C@@](C)(O)[C@H]3C[C@@H]12`, the compound was called inactive.
For `CN(N=O)C(N)=O`, the call was inactive.
`OCCCCO`: the result was inactive.
With `CCCCCCCCCCCCCCC(Br)C(=O)O` (centres undefined), the concentration at half-maximal activity (AC50) is 162 µM (active).
`OC[P+](CO)(CO)CO`: the compound was classed as inactive.
In the case of `C=CCOC(N)=O`, the call was inactive.
Consider `O=CCCl`, for which the AC50 is 32.3 µM (active).
Consider `N#CS`, for which the call was inactive.
On to `CCOC(=O)CC(=O)CCl`, for which the AC50 was 27 µM (active).
Turning to `CC(C)C(C)(N)C#N` (centres undefined), the call was inactive.
Take `CCC[CH2][Sn]([CH2]CCC)([CH2]CCC)[CH2]CCC`: the AC50 was 4.44 µM (active).
Turning to `N#CCC#N`, the call was inactive.
As for `FC(F)OCC(F)(F)C(F)(F)F`, the result was inactive.
Take `C[As+](C)(C)CC(=O)[O-]`: the call was inactive.

The target of another test is Nuclear receptor subfamily 1 group I member 3 (Homo sapiens) (UniProt Q14994). The experiment in a line: ATG_CAR_TRANS: Attagene TRANS-FACTORIAL HepG2 Assay for human Constitutive Androstane Receptor (CAR) (AID 2282969; active = hit-call score of the fitted dose curve at least 0.9, where 1 is the maximum;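 note: activators raise reporter mRNA above DMSO so AC50 marks induction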). Conditions: HepG2 Attagene TRANS-FACTORIAL CAR reporter. An outline of the steps: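 Transiently transfected HepG2, multiplex TRANS reporters (CAR-Gal4 chimera driving GAL4-UAS reporter). 24 h dosing. Readout: reporter transcript by RT-PCR + capillary electrophoresis, fluorescence intensity; positive direction vs DMSO.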
Nuclear receptor subfamily 1 group I member 3 (Homo sapiens), sequence (Q14994 whole entry, looked up, the tested form may be a part): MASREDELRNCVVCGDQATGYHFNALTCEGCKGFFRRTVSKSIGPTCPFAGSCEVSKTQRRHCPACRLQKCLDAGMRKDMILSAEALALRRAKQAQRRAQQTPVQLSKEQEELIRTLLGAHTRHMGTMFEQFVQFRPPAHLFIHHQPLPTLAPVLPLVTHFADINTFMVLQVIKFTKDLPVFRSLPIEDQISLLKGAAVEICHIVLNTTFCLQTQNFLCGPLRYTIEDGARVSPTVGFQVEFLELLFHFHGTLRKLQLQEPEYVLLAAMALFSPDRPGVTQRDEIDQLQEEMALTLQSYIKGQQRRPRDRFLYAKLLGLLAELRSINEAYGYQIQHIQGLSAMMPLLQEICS
With `CCOC(=O)CCN(SN(C)C(=O)Oc1cccc2c1OC(C)(C)C2)C(C)C`, the outcome was inactive.
The same measure, in the same setting: the same measure for `CCCCOC(=O)COC(=O)c1ccccc1C(=O)OCCCC`: “inactive”; for `O=C1C=CC(=O)c2ccccc21`: “inactive”; for `OC[C@@H](O)[C@H]1O[C@@H]2O[C@H](C(Cl)(Cl)Cl)O[C@@H]2[C@H]1O`: “inactive”.
Consider `CCC(C)(C#N)N=NC(C)(C#N)CC` (centres undefined), for which the compound was called inactive.

These data come from PubChem BioAssay (EPA / NIEHS).
